Source: PubChem BioAssay
Hits are enriched below; roughly 21% of the tested compounds scored in any of these assays.
NS1 function inh: inhibitors of influenza NS1 protein function; Potency, µM (titrated, usually from 46.1 µM), for inactives: at the highest dose activity, positive = more growth; 0.4% of 270,000 active; calls by dose curve; also: potency is read from the fitted curve at half-maximal effect; actives are rising curves; nearly all actives have a fitted effect of over 50% in size
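Read-out: OD600 growth recovery of NS1-expressing budding yeast. Cells grown overnight at 30C in -URA glucose medium, washed, resuspended and diluted 1:100 in 2% galactose assay medium, pH 6.0. Same strain lacking NS1 served as positive control.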
Pf growth 48h: inhibits P. falciparum growth in the first generation, 48 h; P. falciparum luciferase growth in erythrocytes, 48 h; Potency, µM (highest dose often 28.7 µM), for the others: at the top dose activity change, negative = inhibition, usual class: inhibitors; 5.9% of 310,000 active; also: potency is read from the fitted curve at half-maximal effect; % is scaled to controls: 0 for no effect and ±100 for the full control effect
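A one-generation exposure of luciferase-tagged malaria parasites in RPMI 1640/Albumax erythrocyte culture, 37 C and 5% CO2. Inhibition is inferred from decreased luminescence after adding detection reagent.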
Pf growth 96h: P. falciparum growth inhibition at 96 hour, primary screen for plastid delayed-death inhibitors | P. falciparum luciferase reporter growth, 96 h | Potency, µM (highest dose often 28.7 µM), for the others: at the highest dose activity change, negative = inhibition, actives largely listed as inhibitors | 6.9% of 320,000 active; also: potency is read from the fitted curve at half-maximal effect; % is scaled to controls: 0 for no effect and ±100 for the full control effect
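Infected RBCs, 2% Hct / 0.05% parasitemia final; luciferase-reporter P. falciparum; cpd 96 h, 37 C, 5% CO2; luciferase detection reagent; luminescence.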
Sm TGR inh: inhibitors of Schistosoma mansoni thioredoxin glutathione reductase. Q962Y6. purified TGR, DTNB reduction, TNB absorbance 405 nm. Potency, µM (series often up to 114 µM), without a hit: top-dose activity change, negative = inhibition, actives largely listed as inhibitors. 3% of 360,000 active; also: potency is read from the fitted curve at half-maximal effect; % is scaled to controls: 0 for no effect and ±100 for the full control effect; nearly all actives have a fitted effect of over 60% in size
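First, TGR (20 nM dispensed) and NADPH were mixed with compound. Second, a 15 min room-temperature incubation followed. Third, further NADPH and then DTNB were added to start the reaction. Finally, TNB absorbance was monitored kinetically.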
Cycloheximide cs: affects cycloheximide protein synthesis inhibition readout, counter-screen | cell reporter, cycloheximide protein synthesis inhibition counterscreen | max response, % | 12% of 300,000 active; in the data active = max response mostly above about 13%, no sharp cut-off; inactive = mostly below about 14%; also: read at 38.3 µM for the half of the compounds with a filed dose; 0% is about no effect
Shiga inhibitor: Shiga toxin inhibition; Vero cells, Shiga toxin protein synthesis inhibition reporter; inhibition, % at 38.7 µM; 9.2% of 290,000 active; AID 2315; in the data active = inhibition mostly above about 28%, no sharp cut-off; inactive = mostly below about 43%; also: 0% is about no effect
* marks the source's active call; other numbers are inactive results; [ ] = another dose, or the depositor's remark. Unless noted, calls follow the shape of the dose curve; as a rule, active = well fitted curve in the direction sought with a large enough effect; inconclusive = small, poorly fitted or top-dose-only effect, or another doubt; inactive = no such curve, though single readings can be large; an effect the other way counts as inactive or inconclusive.

Results for COc1ccc(C2=Nn3c(nnc3-c3ccccc3C)SC2)cc1 ?
Cycloheximide cs: -3; Shiga inhibitor: -4

What do the screens show for `O=C(O)C1CSC2(c3ccc(Br)cc3)CCC(=O)N12` (centres undefined)?
NS1 function inh: 10%; Pf growth 48h: 0%; Pf growth 96h: 6%; Sm TGR inh: -4%; Cycloheximide cs: -5; Shiga inhibitor: -9

How did C=CCOc1ccc(/C=C/C(=O)OCC(=O)N(C)C2CCS(=O)(=O)C2)cc1 (centres undefined) do in these assays?
NS1 function inh: 11%; Pf growth 48h: 20%; Pf growth 96h: 30%; Sm TGR inh: -1%; Cycloheximide cs: -2; Shiga inhibitor: 2

Results for CC(C)CN(Cc1cc(=O)oc2cc(-c3ccccc3)c(O)cc12)CC(C)C ?
NS1 function inh: 22%; Pf growth 48h: 0.33µM*; Pf growth 96h: inconclusive; Sm TGR inh: -17%; Cycloheximide cs: 2; Shiga inhibitor: 16

What do the screens show for `COc1ccc(NS(=O)(=O)c2cccc(C(=O)NCC3(N4CCCCC4)CCCCC3)c2)cc1`?
Pf growth 48h: inconclusive; Pf growth 96h: inconclusive; Sm TGR inh: 0%

How did COc1ccc(NC(=O)c2cc(-c3cc(C)c(C)cc3O)n[nH]2)c(OC)c1 do in these assays?
NS1 function inh: 7%; Pf growth 48h: 1%[0.00184 µM]; Pf growth 96h: inconclusive; Sm TGR inh: 2%; Cycloheximide cs: -4; Shiga inhibitor: -26

How did Nc1nonc1C(=O)NCCNCc1ccccc1 do in these assays?
NS1 function inh: 3%; Pf growth 96h: 12µM*; Sm TGR inh: -2%; Cycloheximide cs: -2; Shiga inhibitor: -8

Results for C[N+](C)(C)CCOC(=O)C(O)(c1ccccc1)c1ccccc1 ?
Pf growth 48h: 0%; Pf growth 96h: 11µM*

Results for Cc1cc(C(=O)CSCCCn2c(=O)[nH]c3ccccc32)c(C)n1C ?
NS1 function inh: -6%; Pf growth 48h: 13µM*; Pf growth 96h: 3%; Sm TGR inh: -30%; Cycloheximide cs: -1; Shiga inhibitor: -1

How did COc1ccccc1CNC(=O)CSc1nc(=O)[nH]c2c1CCC2 do in these assays?
Sm TGR inh: 10%

Results for O=C(NN=C1CCCCCC1)c1ccncc1 ?
NS1 function inh: -5%; Pf growth 48h: 21%; Pf growth 96h: inconclusive; Sm TGR inh: 4%; Cycloheximide cs: 16; Shiga inhibitor: 3

How did CC(C)(C)C(=O)Nc1nnc(COc2ccc(Cl)cc2)s1 do in these assays?
NS1 function inh: -4%; Pf growth 48h: 1%; Pf growth 96h: 38%; Sm TGR inh: 7%; Cycloheximide cs: 25*; Shiga inhibitor: 38*

Results for CC(=O)COc1cccc2ccc(/C=C/c3ccc(Br)s3)nc12 ?
NS1 function inh: -55%; Pf growth 48h: -31%; Pf growth 96h: inconclusive; Sm TGR inh: -1%; Cycloheximide cs: 20; Shiga inhibitor: 36*

What do the screens show for `COc1ccc(C(=O)CN2C(=O)N(c3cc(C)ccc3C)S(=O)(=O)c3ccccc32)cc1`?
Sm TGR inh: 10%

What do the screens show for `CCOc1ccccc1NC(=O)N(Cc1ccc(F)cc1)C1CCN(CC)CC1`?
Sm TGR inh: -1%

How did CN(Cc1cccnc1)Cc1cn[nH]c1-c1ccc(-c2ccccc2)cc1 do in these assays?
NS1 function inh: 2%; Pf growth 48h: inconclusive; Pf growth 96h: 11%; Sm TGR inh: -16%; Cycloheximide cs: 6.6*; Shiga inhibitor: 27

How did COc1ccc(NC(=O)Cn2c(=O)n(CCc3ccccc3)c(=O)c3ccccc32)cc1 do in these assays?
Sm TGR inh: 11%

How did Cc1cccc(CSCc2ccc(C(=O)O)o2)c1 do in these assays?
NS1 function inh: 2%; Pf growth 48h: 0%; Pf growth 96h: 168%; Sm TGR inh: 50µM*; Cycloheximide cs: 16*; Shiga inhibitor: 25

What do the screens show for `C[n+]1cccc(/C=N/Nc2nc(Cl)c(C#N)c(Cl)c2Cl)c1`?
NS1 function inh: -34%; Pf growth 48h: inconclusive; Pf growth 96h: -22%; Sm TGR inh: inconclusive; Cycloheximide cs: 0; Shiga inhibitor: -14

How did Cc1ccc(CNc2nc(C)cs2)cc1 do in these assays?
NS1 function inh: -9%; Pf growth 48h: 160%; Pf growth 96h: 41%; Sm TGR inh: -16%; Cycloheximide cs: 40*; Shiga inhibitor: 75*

Results for CCN(CC)C1CCN(Cc2cn[nH]c2-c2ccc(OC)c(F)c2)C1 (centres undefined) ?
NS1 function inh: 0%; Pf growth 48h: 12%; Pf growth 96h: 2.1µM*; Sm TGR inh: -31%; Cycloheximide cs: 6; Shiga inhibitor: 1

Results for CCOC(=O)c1sc(=NC(=O)c2cc(OC)c(OC)c(OC)c2)n(C)c1C ?
NS1 function inh: inconclusive; Pf growth 48h: -7%; Pf growth 96h: inconclusive; Sm TGR inh: 1%; Cycloheximide cs: 0; Shiga inhibitor: -12

What do the screens show for `Cc1ccc(SC[C@H](CC(C)C)N2CCN(CCc3ccccc3)CCC2=O)cc1`?
NS1 function inh: -37%; Pf growth 48h: inconclusive; Pf growth 96h: inconclusive; Sm TGR inh: -28%; Cycloheximide cs: 52*; Shiga inhibitor: 43*

What do the screens show for `COC(=O)c1ccc(CNC(=O)COC(=O)C2CCC(C(C)(C)C)CC2)cc1` (centres undefined)?
NS1 function inh: 11%; Pf growth 48h: 8%; Pf growth 96h: -4%; Sm TGR inh: -2%; Cycloheximide cs: -2; Shiga inhibitor: -2

What do the screens show for `CC(NCc1ccccc1C(F)(F)F)C(O)c1ccccc1` (centres undefined)?
NS1 function inh: 6%; Pf growth 48h: 8.3µM*; Pf growth 96h: -1%; Cycloheximide cs: 4; Shiga inhibitor: 20

Results for COc1ccc(CCC(=O)NNC(=O)c2cc(Cl)ccc2OC)cc1 ?
NS1 function inh: -2%; Pf growth 48h: 10%; Pf growth 96h: 28%; Sm TGR inh: -4%; Cycloheximide cs: -2; Shiga inhibitor: -11

What do the screens show for `Cn1c(-c2cc(Cl)ccc2O)nc2c1c(=O)[nH]c(=O)n2Cc1ccccc1`?
Pf growth 48h: inconclusive; Pf growth 96h: 10µM*; Sm TGR inh: -2%; Cycloheximide cs: 9; Shiga inhibitor: 2

How did Cc1cccc(NC(=O)/C(C#N)=C/c2ccco2)c1 do in these assays?
Sm TGR inh: -1%
